Only some compounds are listed: those with a hit (about 2.9% of all), similar ones and a draw of the others.
HGIII-sPLA2 inh – Inhibits HGIII-sPLA2 liposome hydrolysis, primary screen. QFRET BODIPY PC-A2 liposome hydrolysis, fluorescence. inhibition, % at 12.2 µM. actives 0.56% (n = 370,000). AID 743126;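 active = inhibition above mean plus 3 SD of compounds lying within the high and low control bounds, cut at about 19% in these data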;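 also: 0% = median of test compound wells and 100% = no enzyme DMSO wells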
DAGLB inh – diacylglycerol lipase beta (human) inhibition; Q8NCG7; HEK293T DAGLB membrane lysate, EnzChek fluorogenic substrate; inhibition, % at 5.17 µM; actives 0.059% (n = 340,000); AID 504411; in the data active = inhibition above about 34%;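 also: 0% = enzyme with vehicle and 100% = wells lacking enzyme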
Myeloid diff MLP – promotes myeloid progenitor differentiation | actives 1% (n = 360,000) | ER-HoxA9 myeloid progenitors, lysozyme-GFP differentiation, flow cytometry | AID 624256 | calls only at 10 µM;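 active = normalized GFP-positive differentiation at or above the plate's own cutoff, the solvent-only control mean plus 3 SD; inconclusive = no clear call, values can overlap the other calls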;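 also: cells exposed to compound for four days before flow analysis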
ABHD5 PLIN5 PPI – ABHD5-PLIN5 protein interaction inhibition; Q00G26+Q8WTS1; Split G. princeps luciferase complementation, luminescence, 4 h; inhibition, % at 4 µM; AID 602281; actives 0.78% (n = 360,000);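 active = inhibition above the mean inhibition across every tested compound plus 3 SD, cut at about 22% in these data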;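 also: 0% = DMSO only wells and the 100% control is not disclosed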
H9c2 protect – modulators protecting cardiomyocytes from myocardial damage | H9c2 cardiomyocytes, H2O2 injury protection, ATPLite, 2 h | protection from H2O2 cell death, % at 20 µM | actives 0.63% (n = 360,000);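 active = compounds giving at least 50% protection of heart cells from peroxide-induced death in the single-dose screen, raw or plate-pattern-corrected value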;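 also: 0% = DMSO wells with peroxide and 100% = DMSO wells without peroxide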
Rtt109 HAT inh – inhibitors of Candida albicans Rtt109/Vps75 histone acetyltransferase. purified Rtt109/Vps75, ThioGlo CoA-SH fluorescence, 4 h. actives 0.16% (n = 330,000). AID 540336. inhibition, % at 34.9 µM;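 active = inhibition of at least 50% in every replicate; inconclusive = best replicate reaches 50% inhibition but some replicates fall short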
Target sequence (Q5AAJ8 whole entry, looked up): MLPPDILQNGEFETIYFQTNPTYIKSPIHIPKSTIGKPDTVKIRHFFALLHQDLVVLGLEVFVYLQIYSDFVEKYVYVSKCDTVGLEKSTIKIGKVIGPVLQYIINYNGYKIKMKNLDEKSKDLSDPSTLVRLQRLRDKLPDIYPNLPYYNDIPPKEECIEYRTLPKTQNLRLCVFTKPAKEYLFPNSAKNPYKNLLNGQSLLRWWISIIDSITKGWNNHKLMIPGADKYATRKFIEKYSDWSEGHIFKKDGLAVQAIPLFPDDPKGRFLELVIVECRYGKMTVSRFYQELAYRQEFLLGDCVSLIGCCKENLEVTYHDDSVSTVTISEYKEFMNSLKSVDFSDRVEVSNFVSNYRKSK
Active calls of the source: *.

Results for Cc1c(O)ccc2c3c(c(=O)oc12)CCC(C)C3 (centres undefined) ?
HGIII-sPLA2 inh: -31; DAGLB inh: 1; Myeloid diff MLP: inactive; ABHD5 PLIN5 PPI: -1; H9c2 protect: 52*; Rtt109 HAT inh: -14

What do the screens show for `Cc1cc(C)c2c(CN3CCN(Cc4ccc5c(c4)OCO5)CC3)cc(=O)oc2c1`?
HGIII-sPLA2 inh: -11; DAGLB inh: -2; Myeloid diff MLP: inactive; ABHD5 PLIN5 PPI: 4; H9c2 protect: -7; Rtt109 HAT inh: -2

What do the screens show for `NC(N)=NS(=O)(=O)c1ccc(NC(=S)NC(=O)/C=C/c2cccs2)cc1`?
HGIII-sPLA2 inh: 7; DAGLB inh: 2; Myeloid diff MLP: inactive; ABHD5 PLIN5 PPI: -9; H9c2 protect: 0; Rtt109 HAT inh: -6

Results for CCN(CC(=O)Nc1c(F)cccc1F)C(=O)Cn1[nH]c(=O)c2ccccc2c1=O ?
HGIII-sPLA2 inh: 7; DAGLB inh: 2; Myeloid diff MLP: inactive; ABHD5 PLIN5 PPI: 0; H9c2 protect: 84*; Rtt109 HAT inh: -3

Results for COc1cccc(OCCNC(=O)c2cccc(OC)c2)c1 ?
HGIII-sPLA2 inh: -9; DAGLB inh: -4; Myeloid diff MLP: inactive; ABHD5 PLIN5 PPI: -1; H9c2 protect: 5; Rtt109 HAT inh: -6

Results for Cc1ccc2[nH]c(=O)c(CN(CCCN3CCOCC3)C(=O)Nc3ccc(Cl)cc3)cc2c1 ?
HGIII-sPLA2 inh: 1; DAGLB inh: 0; Myeloid diff MLP: inactive; ABHD5 PLIN5 PPI: 11; H9c2 protect: 50*; Rtt109 HAT inh: inconclusive

What do the screens show for `CN1CCN(CCCNC(=O)c2ccc(/C=C3/Sc4ccccc4N(Cc4cccc(Cl)c4)C3=O)cc2)CC1`?
HGIII-sPLA2 inh: -26; DAGLB inh: 0; Myeloid diff MLP: active; ABHD5 PLIN5 PPI: 21; H9c2 protect: -16; Rtt109 HAT inh: 43

How did Cc1ncc([N+](=O)[O-])n1CC(=O)N/N=C/c1ccc(F)cc1 do in these assays?
HGIII-sPLA2 inh: -2; DAGLB inh: 2; Myeloid diff MLP: active; ABHD5 PLIN5 PPI: -8; H9c2 protect: 1; Rtt109 HAT inh: -2

How did CN(C)c1ccc(/C=C2\SC(=S)N(Nc3ncc(C(F)(F)F)cc3Cl)C2=O)cc1 do in these assays?
HGIII-sPLA2 inh: -7; DAGLB inh: -105; Myeloid diff MLP: active; ABHD5 PLIN5 PPI: -5; H9c2 protect: -2; Rtt109 HAT inh: -8

How did COc1cc([C@@H]2[C@H]3CNCC=C3C(C#N)=C(N)C2(C#N)C#N)ccc1OC(C)C do in these assays?
HGIII-sPLA2 inh: -15; DAGLB inh: -2; Myeloid diff MLP: active; ABHD5 PLIN5 PPI: -10; H9c2 protect: 14; Rtt109 HAT inh: 7

How did C=CCNC(=S)/N=c1/ccccn1CCC do in these assays?
HGIII-sPLA2 inh: 7; DAGLB inh: 1; Myeloid diff MLP: active; ABHD5 PLIN5 PPI: -3; H9c2 protect: -11; Rtt109 HAT inh: 4

How did COc1ccnc(Oc2ccc(F)cc2)c1C(=O)N/C=N/OCc1ccc(Cl)cc1Cl do in these assays?
HGIII-sPLA2 inh: 5; DAGLB inh: -1; Myeloid diff MLP: inactive; ABHD5 PLIN5 PPI: 0; H9c2 protect: 51*; Rtt109 HAT inh: -22

Results for CCN1C(=O)[C@@H]2Cc3c([nH]c4ccccc34)C(c3cc(OC)c(OC)c(OC)c3)N2C1=S (some centres undefined) ?
HGIII-sPLA2 inh: -7; DAGLB inh: -7; Myeloid diff MLP: active; ABHD5 PLIN5 PPI: 2; H9c2 protect: -3; Rtt109 HAT inh: -3

What do the screens show for `COC(=O)CCCNC(=O)c1ccc2nc(Cc3ccc(OC)cc3)oc2c1`?
HGIII-sPLA2 inh: -9; DAGLB inh: 0; Myeloid diff MLP: inactive; ABHD5 PLIN5 PPI: -1; H9c2 protect: 0; Rtt109 HAT inh: -11

What do the screens show for `O=C(CCc1c[nH]c2ccccc12)N1CCN(c2ccc(O)cc2)CC1`?
HGIII-sPLA2 inh: -18; DAGLB inh: -1; Myeloid diff MLP: inactive; ABHD5 PLIN5 PPI: -3; H9c2 protect: -4; Rtt109 HAT inh: 1

Results for O=C(Nc1nc2ncccn2c1-c1ccc(C(F)(F)F)cc1)c1ccccc1 ?
HGIII-sPLA2 inh: 11

How did CCC(C)Nc1ncnc2c1cnn2Cc1ccc(Cl)cc1 (centres undefined) do in these assays?
HGIII-sPLA2 inh: -3; DAGLB inh: -1; Myeloid diff MLP: inactive; ABHD5 PLIN5 PPI: -6; H9c2 protect: 89*; Rtt109 HAT inh: 1

Results for O=C(Nc1ccc(NC(=O)c2ccc(Cl)c(S(=O)(=O)N3CCOCC3)c2)cc1)c1ccccc1 ?
HGIII-sPLA2 inh: 8; DAGLB inh: 1; Myeloid diff MLP: inconclusive; ABHD5 PLIN5 PPI: -2; H9c2 protect: 5; Rtt109 HAT inh: 2

Results for N#CC1C(=O)NC(=O)C(C#N)C12CCCC2 (centres undefined) ?
HGIII-sPLA2 inh: 6; Myeloid diff MLP: inactive; ABHD5 PLIN5 PPI: 9; H9c2 protect: 4

Results for Cn1c(=O)c2c(nc(NCc3cccnc3)n2Cc2cccc(C(F)(F)F)c2)n(C)c1=O ?
HGIII-sPLA2 inh: -13; DAGLB inh: 0; Myeloid diff MLP: inactive; ABHD5 PLIN5 PPI: -2; H9c2 protect: 73*; Rtt109 HAT inh: -3

Results for S=c1[nH]nc(-c2cc(-c3ccccc3)n[nH]2)n1/N=C/c1c(Cl)cccc1Cl ?
HGIII-sPLA2 inh: 11; DAGLB inh: 12; Myeloid diff MLP: active; ABHD5 PLIN5 PPI: -2; H9c2 protect: -9; Rtt109 HAT inh: 1

How did Cc1ccc(NC(=O)/C(=C\c2ccco2)NC(=O)c2ccco2)cc1 do in these assays?
HGIII-sPLA2 inh: -1; DAGLB inh: 0; Myeloid diff MLP: inactive; ABHD5 PLIN5 PPI: 5; H9c2 protect: -1; Rtt109 HAT inh: 1

What do the screens show for `Cc1ccccc1C(=O)NCC(=O)OCC(=O)NC(C)C1CC2CCC1C2` (centres undefined)?
HGIII-sPLA2 inh: -2; DAGLB inh: 1; Myeloid diff MLP: inactive; ABHD5 PLIN5 PPI: -3; H9c2 protect: 6; Rtt109 HAT inh: 2

What do the screens show for `COc1cc(C2/C(=C(\O)c3ccc4c(c3)OCCO4)C(=O)C(=O)N2Cc2ccco2)ccc1O` (centres undefined)?
HGIII-sPLA2 inh: 6; DAGLB inh: -7; Myeloid diff MLP: inactive; ABHD5 PLIN5 PPI: 0; H9c2 protect: -1; Rtt109 HAT inh: 22

How did CCOc1ccccc1NC(=O)CCn1c(=O)oc2ccccc21 do in these assays?
HGIII-sPLA2 inh: -2; DAGLB inh: -3; Myeloid diff MLP: inactive; ABHD5 PLIN5 PPI: -6; H9c2 protect: 6; Rtt109 HAT inh: 2

Results for CCCCN(CCCC)S(=O)(=O)c1ccc(C(=O)Nc2nnc(CSC)o2)cc1 ?
HGIII-sPLA2 inh: -4; DAGLB inh: 1; Myeloid diff MLP: inactive; ABHD5 PLIN5 PPI: 7; H9c2 protect: 50*; Rtt109 HAT inh: -9

What do the screens show for `CC(C(=O)NC1C=CS(=O)(=O)C1)N1C(=O)/C(=C/c2ccc(Cl)cc2)SC1=S` (centres undefined)?
HGIII-sPLA2 inh: -10; DAGLB inh: 7; Myeloid diff MLP: inactive; ABHD5 PLIN5 PPI: 0; H9c2 protect: 1; Rtt109 HAT inh: 139*

What do the screens show for `CC(C)OC(=O)c1sc2nc(-c3ccccc3)ccc2c1N`?
HGIII-sPLA2 inh: 1; DAGLB inh: -8; Myeloid diff MLP: inactive; ABHD5 PLIN5 PPI: -6; H9c2 protect: -13; Rtt109 HAT inh: 1

Screens deposited in PubChem by several laboratories.
